A short description of assay [1]: NCI Yeast Anticancer Drug Screen. Data for the rad50 strain (AID 155).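 Further: 0% = growth of vehicle-only cultures of the same strain.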 To be noted: S. cerevisiae rad50 strain growth inhibition, active compounds read high. Summed up:
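Vehicle-treated cultures provide the reference for the growth inhibition reported for compound-exposed, repair-deficient yeast.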

Assay [2] in a line: NCI Yeast Anticancer Drug Screen. Data for the mec2-1 strain (AID 157). The following applies: S. cerevisiae mec2-1 strain, active compounds read high. In short, it runs like this: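 Strain: mec2-1 (DNA repair/cell cycle alteration). Compound exposure, then growth measured; inhibition expressed relative to vehicle.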
Assay [3] can be described thus: NCI Yeast Anticancer Drug Screen. Data for the sgs1 mgt1 strain (AID 161).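 Further: 0% = growth of cultures given vehicle only.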 The following applies: S. cerevisiae sgs1 mgt1 strain, active compounds read high. In short, it runs like this:
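Inhibition of yeast growth, normalised to vehicle-treated controls, is reported for a strain bearing genetic alterations in DNA damage repair.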

Assay [4] in a line: NCI Yeast Anticancer Drug Screen. Data for the cln2 rad14 strain (AID 165).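 Further: 0% = growth equal to vehicle treated cultures.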 To be noted: S. cerevisiae cln2 rad14 strain, active compounds read high. Summed up: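 Compounds are applied to the cln2 rad14 yeast strain, and growth is then compared with that of vehicle-treated cultures to give inhibition.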
Assay [5] is described as follows: NCI Yeast Anticancer Drug Screen. Data for the bub3 strain (AID 167). To be noted: S. cerevisiae bub3 mutant strain, active compounds read high. Summed up:
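Mutant yeast screening strain plus compound; vehicle-treated cultures serve as the 0% inhibition reference.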

A short description of assay [6]: NCI Yeast Anticancer Drug Screen. Data for the mlh1 rad18 strain (AID 175). To be noted: S. cerevisiae mlh1 rad18 strain growth inhibition, active compounds read high. Summed up: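 Read-out is yeast growth inhibition, calculated against vehicle-only controls. The compound was applied to a strain engineered with DNA damage repair alterations.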
Setting [7] is: at 5.0 µM (retest, dose inferred, filed as 0.5).
[8] abbreviates: at 50.0 µM (retest, dose inferred, filed as 5.0).

The panel holds about 79,000 compounds, 15% with a hit somewhere; the sample as a whole holds those more often. Unmarked numbers belong to inactive results. Calls of active or inactive are those of the source. No stated cut-off is given here; in the data, active means growth inhibition above about 70%; inactive means the rest.

For `O=C1Nc2ccc([N+](=O)[O-])c3c([N+](=O)[O-])ccc1c23`, the growth inhibition in assay [1] (setting [7]) was 4%; in assay [1] (setting [8]), 82% (active); in assay [1] (at 50.0 µM) it was 79% (active); in assay [2] (setting [7]), 11%; in assay [2] (setting [8]), 81% (active); in assay [2] (at 50.0 µM), 47.4%. In addition, the growth inhibition in assay [3] (setting [7]) is 3%; in assay [3] (setting [8]) it was 88% (active); in assay [3] (at 50.0 µM), 57.5%; in assay [4] (setting [7]), 0%; in assay [4] (setting [8]), 39%; in assay [4] (at 50.0 µM), 69.8%. Also, the growth inhibition in assay [5] (setting [7]) was 2%; in assay [5] (setting [8]) it was 70% (active); in assay [5] (at 50.0 µM) it was 34.2%; in assay [6] (setting [7]) it was 47%; in assay [6] (setting [8]), 94% (active); in assay [6] (at 50.0 µM) it was 90.7% (active).

Take `Oc1ccc(C2SC(c3ccc(O)cc3)SC(c3ccc(O)cc3)S2)cc1` (stereo not given): the growth inhibition in assay [1] (setting [7]) was 14%; in assay [1] (setting [8]), 98% (active); in assay [1] (at 50.0 µM), 97.6% (active); in assay [2] (setting [7]), -1%; in assay [2] (setting [8]) it was 96% (active); in assay [2] (at 50.0 µM) it was 99.3% (active). For the same compound, the growth inhibition is -23% in assay [3] (setting [7]); 99% (active) in assay [3] (setting [8]); 99% (active) in assay [3] (at 50.0 µM); 23% in assay [4] (setting [7]); 98% (active) in assay [4] (setting [8]); 98.4% (active) in assay [4] (at 50.0 µM). The growth inhibition in assay [5] (setting [7]) was 30%; in assay [5] (setting [8]), 99% (active); in assay [5] (at 50.0 µM), 98.1% (active); in assay [6] (setting [7]), 35%; in assay [6] (setting [8]) it was 99% (active); in assay [6] (at 50.0 µM) it was 98.8% (active).

On to `Cc1cc(C(O)(C(F)(F)F)C(F)(F)F)cc(C(O)(C(F)(F)F)C(F)(F)F)c1`, for which the growth inhibition in assay [1] (setting [7]) is -1%; in assay [1] (setting [8]) it was 99% (active); in assay [1] (at 50.0 µM) it was 97.2% (active); in assay [2] (setting [7]), 12%; in assay [2] (setting [8]), 99% (active); in assay [2] (at 50.0 µM) it was 98.3% (active). In addition, the growth inhibition was -6% in assay [3] (setting [7]); 99% (active) in assay [3] (setting [8]); 52.8% in assay [3] (at 50.0 µM); -4% in assay [4] (setting [7]); 99% (active) in assay [4] (setting [8]); 95.7% (active) in assay [4] (at 50.0 µM). Further, the growth inhibition in assay [5] (setting [7]) is 6%; in assay [5] (setting [8]) it was 98% (active); in assay [5] (at 50.0 µM), 96% (active); in assay [6] (setting [7]), 1%; in assay [6] (setting [8]), 99% (active); in assay [6] (at 50.0 µM), 97.8% (active).

As to `CCOCCOC(=O)C(C)O` (stereo not given), the growth inhibition was 9% in assay [1] (setting [7]); -1% in assay [1] (setting [8]); 9.25% in assay [1] (at 50.0 µM); -1% in assay [2] (setting [7]); -3% in assay [2] (setting [8]); 27.1% in assay [2] (at 50.0 µM). In addition, the growth inhibition is -2% in assay [3] (setting [7]); 3% in assay [3] (setting [8]); -3.1% in assay [3] (at 50.0 µM); 5% in assay [4] (setting [7]); 2% in assay [4] (setting [8]); 45.3% in assay [4] (at 50.0 µM). The growth inhibition in assay [5] (setting [7]) is 6%; in assay [5] (setting [8]) it was 14%; in assay [5] (at 50.0 µM) it was 9.25%; in assay [6] (setting [7]) it was 7%; in assay [6] (setting [8]), -2%; in assay [6] (at 50.0 µM), -7.1%.

`CC1CCC2(OC1)OC1CC3C4CCC5CC(OC6OC(COC7OC(CO)C(O)C(O)C7O)C(OC7OC(C)C(O)C(O)C7O)C(O)C6OC6OC(CO)C(O)C(O)C6O)CCC5(C)C4CCC3(C)C1C2C` (stereo not given): the growth inhibition in assay [1] (setting [7]) was 0%; in assay [1] (setting [8]), 99% (active); in assay [1] (at 50.0 µM) it was 99.2% (active); in assay [2] (setting [7]), -1%; in assay [2] (setting [8]), 100% (active); in assay [2] (at 50.0 µM) it was 99.8% (active). Moreover, the growth inhibition in assay [3] (setting [7]) is 16%; in assay [3] (setting [8]), 97% (active); in assay [3] (at 50.0 µM), 99.8% (active); in assay [4] (setting [7]), -2%; in assay [4] (setting [8]), 99% (active); in assay [4] (at 50.0 µM), 99.5% (active). For the same compound, the growth inhibition is 15% in assay [5] (setting [7]); 100% (active) in assay [5] (setting [8]); 99.6% (active) in assay [5] (at 50.0 µM); 2% in assay [6] (setting [7]); 100% (active) in assay [6] (setting [8]); 99.7% (active) in assay [6] (at 50.0 µM).

As to `COc1cc(/C=C2/N=C(c3ccccc3)N(C3=NNC4(C(=O)N3)c3ccccc3-c3ccccc34)NC2=O)ccc1O`, the growth inhibition was 4% in assay [1] (setting [7]); 3% in assay [1] (setting [8]); 36.5% in assay [1] (at 50.0 µM); -1% in assay [2] (setting [7]); 7% in assay [2] (setting [8]); -5.05% in assay [2] (at 50.0 µM). Besides, the growth inhibition was 6% in assay [3] (setting [7]); 14% in assay [3] (setting [8]); 7.55% in assay [3] (at 50.0 µM); 3% in assay [4] (setting [7]); 1% in assay [4] (setting [8]); -46.6% in assay [4] (at 50.0 µM). In addition, the growth inhibition in assay [5] (setting [7]) was -2%; in assay [5] (setting [8]), -7%; in assay [5] (at 50.0 µM), 27.4%; in assay [6] (setting [7]), -17%; in assay [6] (setting [8]), 11%; in assay [6] (at 50.0 µM) it was 20.5%.

For the compound `O=C(CCCCCCCCCCc1ccccc1)c1c(O)cccc1O`, the growth inhibition is 37% in assay [1] (setting [7]); 96% (active) in assay [1] (setting [8]); 82.7% (active) in assay [1] (at 50.0 µM); 29% in assay [2] (setting [7]); 97% (active) in assay [2] (setting [8]); 89% (active) in assay [2] (at 50.0 µM). The growth inhibition was 45% in assay [3] (setting [7]); 97% (active) in assay [3] (setting [8]); 87.2% (active) in assay [3] (at 50.0 µM); 24% in assay [4] (setting [7]); 95% (active) in assay [4] (setting [8]); 83.3% (active) in assay [4] (at 50.0 µM). The growth inhibition in assay [5] (setting [7]) is 41%; in assay [5] (setting [8]) it was 97% (active); in assay [5] (at 50.0 µM), 85.4% (active); in assay [6] (setting [7]), 39%; in assay [6] (setting [8]), 95% (active); in assay [6] (at 50.0 µM), 79.3% (active).

Take `Oc1cccc2cc(Br)cnc12`: the growth inhibition in assay [1] (setting [7]) was 24%; in assay [1] (setting [8]) it was 99% (active); in assay [1] (at 50.0 µM) it was 84% (active); in assay [2] (setting [7]), -17%; in assay [2] (setting [8]), 99% (active); in assay [2] (at 50.0 µM) it was 91.6% (active). Moreover, the growth inhibition in assay [3] (setting [7]) was -10%; in assay [3] (setting [8]), 99% (active); in assay [3] (at 50.0 µM), 81.5% (active); in assay [4] (setting [7]) it was 2%; in assay [4] (setting [8]), 99% (active); in assay [4] (at 50.0 µM) it was 88.8% (active). Moreover, the growth inhibition is -25% in assay [5] (setting [7]); 99% (active) in assay [5] (setting [8]); 88.2% (active) in assay [5] (at 50.0 µM); 21% in assay [6] (setting [7]); 99% (active) in assay [6] (setting [8]); 74.7% (active) in assay [6] (at 50.0 µM).

`CC1c2cc(c3c(c2O)CN([C@@H](C)C2CCCCC2)CO3)C(C)c2cc(c3c(c2O)CN([C@@H](C)C2CCCCC2)CO3)C(C)c2cc(c3c(c2O)CN([C@@H](C)C2CCCCC2)CO3)C(C)c2cc1c1c(c2O)CN([C@@H](C)C2CCCCC2)CO1` (stereo not given in full): the growth inhibition in assay [1] (setting [7]) was -3%; in assay [1] (setting [8]) it was -5%; in assay [1] (at 50.0 µM), 36.6%; in assay [2] (setting [7]), -1%; in assay [2] (setting [8]), -28%; in assay [2] (at 50.0 µM), 2.9%. For the same compound, the growth inhibition was -3% in assay [3] (setting [7]); -10% in assay [3] (setting [8]); 42.9% in assay [3] (at 50.0 µM); -2% in assay [4] (setting [7]); -44% in assay [4] (setting [8]); 30.8% in assay [4] (at 50.0 µM). Besides, the growth inhibition in assay [5] (setting [7]) was -1%; in assay [5] (setting [8]), -13%; in assay [5] (at 50.0 µM), 69.2%; in assay [6] (setting [7]) it was -6%; in assay [6] (setting [8]), -16%; in assay [6] (at 50.0 µM), 47.3%.

Turning to `C[Si](C)(C)CN1C(=O)c2ccccc2C1(O)c1ccccc1` (stereo not given), the growth inhibition in assay [1] (setting [7]) was -2%; in assay [1] (setting [8]) it was 69%; in assay [1] (at 50.0 µM) it was 69.8%; in assay [2] (setting [7]), -1%; in assay [2] (setting [8]) it was 66%; in assay [2] (at 50.0 µM) it was 35.8%. Besides, the growth inhibition in assay [3] (setting [7]) was -4%; in assay [3] (setting [8]), 74% (active); in assay [3] (at 50.0 µM), 47.5%; in assay [4] (setting [7]), -1%; in assay [4] (setting [8]), 29%; in assay [4] (at 50.0 µM), 42.5%. Moreover, the growth inhibition is -3% in assay [5] (setting [7]); 33% in assay [5] (setting [8]); 4.2% in assay [5] (at 50.0 µM); -1% in assay [6] (setting [7]); 69% in assay [6] (setting [8]); 71.2% (active) in assay [6] (at 50.0 µM).

Source of the values: PubChem BioAssay (NCI).
